Data taken from PubChem BioAssay (NCATS).
Results filed as inconclusive are left out. A call without a number means that no potency is given here. The source made the active and inactive calls. Calls come from the whole dose curve.

Each molecule was assayed against Peroxisome proliferator-activated receptor delta (Homo sapiens) (UniProt Q03181) (assay: qHTS assay for small molecule agonists of peroxisome proliferator-activated receptor delta signaling (AID 588534)). Settings: HEK293T PPARdelta-UAS-bla, beta-lactamase ratio, 18 h; series mostly up to 76.7 µM.
Peroxisome proliferator-activated receptor delta (Homo sapiens), sequence (Q03181 whole entry, looked up): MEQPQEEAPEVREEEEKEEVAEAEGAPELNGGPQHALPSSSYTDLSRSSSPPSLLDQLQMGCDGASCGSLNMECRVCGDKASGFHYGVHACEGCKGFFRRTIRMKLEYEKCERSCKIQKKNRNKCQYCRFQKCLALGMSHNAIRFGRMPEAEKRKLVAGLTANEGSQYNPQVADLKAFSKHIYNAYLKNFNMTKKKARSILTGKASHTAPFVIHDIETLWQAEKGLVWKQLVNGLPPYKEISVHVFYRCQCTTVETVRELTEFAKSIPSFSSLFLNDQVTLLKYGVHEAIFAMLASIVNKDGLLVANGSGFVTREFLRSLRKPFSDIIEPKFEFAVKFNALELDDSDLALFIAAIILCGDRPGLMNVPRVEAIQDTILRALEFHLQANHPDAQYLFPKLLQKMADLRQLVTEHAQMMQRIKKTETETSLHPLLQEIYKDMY
Text: NIH Chemical Genomics Center [NCGC] U.S. Environmental Protection Agency [EPA] National Institutes of Environmental Health Sciences [NIEHS] National Toxicology Program [NTP] NCGC Assay Overview The Peroxisome proliferator-activated receptors (PPARs) are lipid-activated transcription factors of the nuclear receptor superfamily with three distinct subtypes namely PPAR alpha, PPAR delta (also called PPAR beta) and PPAR gamma. All these subtypes heterodimerizes with Retinoid X receptor (RXR) and have different physiological functions. […] This role of PPAR delta implicates the potential use of its ligands in the treatment of metabolic disorders.
Compounds were screened in a titration series in 1536-well format. […] Concentration-response titration points for each compound were fitted to the Hill equation yielding concentrations of half-maximal stimulation (EC50) and maximal response (efficacy) values. qHTS protocol for PPAR-delta beta-lactamase assay in agonist mode [Step] [Parameter] [Value] [Description] 1. Reagent; 6 uL; 4000 cells/well 2. Incubation; 37 C for 5 hrs 3. Compounds; 23 nL; 0.59 nM to 92 uM 4. […] Incubation; 37 C for 18 hrs 6. Detection reagent; 1 uL of CCF4-dye 7. Incubation; RT for 2 hrs 8. Detection; Fluorescence; Envision plate reader

Row | SMILES | Potency
1 | CCCCOP(=O)(O)OCCCC | inactive
2 | C[C@@H]1Cc2c(Cl)cc(C(=O)N[C@@H](Cc3ccccc3)C(=O)O)c(O)c2C(=O)O1 | 39.8 µM (active)
3 | CCCCCCCCCC(C)=O | inactive
4 | CC(=O)/C=C/c1ccccc1 | inactive
5 | CCOP(=S)(OCC)SCSCC | inactive
6 | O=Cc1ccccc1 | inactive
7 | CC(=O)OCCC(C)C | inactive
8 | CCOC(=O)c1ccccc1N | inactive
9 | CC(=O)C(C)=O | inactive
10 | COC(=O)CCCC(=O)OC | inactive
11 | Cc1cc(O)c2c(c1)C(=O)c1cccc(O)c1C2=O | inactive
12 | O=C(/C=C/C=C/c1ccc2c(c1)OCO2)N1CCCCC1 | inactive
13 | O=C(O)c1cc(O)c2ccccc2c1O | inactive
14 | CCNc1nc(N)nc(Cl)n1 | inactive
15 | CCCCC(CC)C(=O)O (stereo not given) | inactive
16 | O=C(OCc1ccccc1)c1ccccc1O | inactive
17 | O=c1c(-c2ccc(O)cc2)coc2cc(O)ccc12 | inactive
18 | CCCCCCCCCCCCCCC | inactive
19 | CC(=O)/C=C/C1C(C)=CCCC1(C)C (stereo not given) | inactive
20 | C=CC(=C)CCC=C(C)C | inactive

Row | SMILES | Potency
21 | C=CCCCCCCCCC=O | inactive
22 | O=C(O)/C=C/C(=O)O | inactive
23 | OCCO | inactive
24 | CCCCCCCCCCCCCCCC | inactive
25 | NC(=O)c1ncn([C@@H]2O[C@H](CO)[C@@H](O)[C@H]2O)n1 | inactive
26 | Cc1cccc(O)c1C | inactive
27 | CCCCCCCCCC(=O)O | inactive
28 | c1ccc2c(c1)ccc1ccccc12 | inactive
29 | CC(C)CCCCCCCCCCCCCCC(=O)O | inactive
30 | c1ccc(Nc2ccc3ccccc3c2)cc1 | inactive
31 | COC(=O)CCC(=O)OC | inactive
32 | CC(C=CC1=C(C)CCCC1(C)C)=CC=CC(C)=CC(=O)Nc1ccc(O)cc1 | inactive
33 | CCOc1cc(C=O)ccc1O | inactive
34 | COc1ccc(OC)cc1 | inactive
35 | CC1=C(/C=C/C(C)=C/C=C/C(C)=C\C=O)C(C)(C)CCC1 | inactive
36 | c1ccc(Nc2cccc3ccccc23)cc1 | inactive
37 | CC(C)Nc1nc(N)nc(Cl)n1 | inactive
38 | COC(=O)c1ccc(C)cc1 | inactive
39 | CCCCCCCCCCCCCc1ccccc1 | inactive
40 | CC(C)=CCC/C(C)=C/CC/C(C)=C/CO | inactive
